Jurkat tox 60K = cytotoxic compounds reducing Jurkat cell viability | 56,000 compounds, 1.2% hits | inhibition, % at 4 µM | Jurkat E6.1 viability, ATP luminescence, 48 h | AID 463;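 active means inhibition above the mean inhibition of all tested compounds plus 3 SD, cut at about 28% in these data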
mHtt clearance = mutant huntingtin protein clearance; HeLa Exon1htt(103Q)mCFP, aggregate imaging; zero = plate's median compound well; inhibition, % at 1.5 µM; 47,000 compounds, 0.42% hits; AID 853;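 active means inhibition of aggregate fluorescence above about 70%, also judged a hit by eye on the cell image, limit read from the data, passing the limit was not always enough; inconclusive means no rule stated for this call; inactive means not judged a hit on image review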;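 further: cells exposed to compound for three days before fixation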
SK-BR-3 tox 24h = SK-BR-3 proliferation inhibitors | SK-BR-3 viability, CellTiter-Glo ATP luminescence, 24 h; stronger effect = lower value | viability, % at 10 µM | 41,000 compounds, 0.47% hits | AID 847;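 active means viability at or below the median of all test compounds minus 3 SD, in both replicates if run twice, cut at about 45% in these data; inconclusive means duplicate replicates that disagree with each other; inactive means viability above that cutoff in every replicate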;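 further: 100% = median untreated cell wells and 0% = median positive control drug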
DUSP1 inh = blocks human MKP-1 phosphatase activity; AID 374; 65,000 compounds, 0.15% hits; recombinant MKP-1, OMFP hydrolysis fluorescence; P28562; inhibition, %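 (compounds tested at a single concentration somewhere between 10 and 100 µM)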;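 active means inhibition above about 50%, limit read from the data; inconclusive means inhibition over screen mean plus 3 SD, below that limit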;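 further: 0% = DMSO max control wells and 100% = wells with enzyme stopped by NaOH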
Cdc25B block = human M-phase inducer phosphatase 2 inhibition. recombinant Cdc25B, OMFP fluorescence Ex485/Em525. AID 368. P30305. 65,000 compounds, 0.1% hits. inhibition, %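 (compounds tested at 10 µM final in the well)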; in the data active means inhibition above about 50%
Target sequence (P30305 whole entry, looked up): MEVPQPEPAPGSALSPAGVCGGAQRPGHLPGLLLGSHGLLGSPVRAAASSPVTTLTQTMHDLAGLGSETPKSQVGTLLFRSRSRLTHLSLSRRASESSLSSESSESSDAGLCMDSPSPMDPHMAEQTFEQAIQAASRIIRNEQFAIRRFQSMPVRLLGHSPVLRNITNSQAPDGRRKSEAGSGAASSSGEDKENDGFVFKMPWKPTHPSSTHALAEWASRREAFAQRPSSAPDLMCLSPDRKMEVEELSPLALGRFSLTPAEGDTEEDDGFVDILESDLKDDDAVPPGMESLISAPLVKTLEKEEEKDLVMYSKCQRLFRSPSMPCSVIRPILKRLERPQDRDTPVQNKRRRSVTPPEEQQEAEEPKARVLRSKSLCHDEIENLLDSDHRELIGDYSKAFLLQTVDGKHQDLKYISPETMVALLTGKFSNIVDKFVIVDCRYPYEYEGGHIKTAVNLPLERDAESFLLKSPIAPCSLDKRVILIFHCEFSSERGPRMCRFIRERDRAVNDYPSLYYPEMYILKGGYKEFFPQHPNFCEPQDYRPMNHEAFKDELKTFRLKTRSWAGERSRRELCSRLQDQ
Numbers without * were called inactive; i = inactive; ? = inconclusive; / = no result given. This is a sample that favours compounds with a hit; in the whole collection about 1.6% have one here.

SMILES	Jurkat tox 60K	mHtt clearance	SK-BR-3 tox 24h	DUSP1 inh	Cdc25B block
CCOc1ccccc1N1CCN(Cc2cccc(OC)c2O)CC1	4	-27	/	-3	-7
CC(=O)c1cnc(Nc2nc(C)c3cccc(C)c3n2)nc1C	-4	/	60	0	2
COc1ccc(CCn2c(-c3ccco3)nc3oc4ccccc4c(=O)c3c2=O)cc1	2	/	89	-12	-1
Cc1ccc(Cl)cc1N1CCN(C(=O)COc2ccc(S(=O)(=O)NC(C)C)cc2)CC1	54*	/	/	13	-41
Clc1ccc(-n2nnnc2Sc2ncnc3sccc23)cc1	66*	-46	/	-5	0
O=C(Cc1ccc(F)cc1)Nc1c2c(nn1-c1cccc(Cl)c1)CS(=O)C2 (stereo not drawn)	-2	25	36*	-21	-18
CCOc1ccc(N2C(=O)CN=C2Nc2ccccc2F)cc1	/	97*	/	/	/
O=C(Nc1nc(-c2ccccn2)cs1)c1ccc(S(=O)(=O)N2CCCCC2)cc1	54*	/	83	11	1
CC(Cc1c[nH]c2ccccc12)NC(=O)C1CCCNC1=O (stereo not drawn)	-3	87*	96	1	-2
CCN(CC)c1ccc(-c2nn3c(-c4n[nH]c5c4CCC5)nnc3s2)cc1	97*	-60	?	?	11
O=C(/C=C\Nc1cccc(F)c1)c1ccc2c(c1)OCO2	-9	84*	/	1	-8
CCCn1c(N2CCN(CC(=O)c3c[nH]c4ccccc34)CC2)nc2c1c(=O)[nH]c(=O)n2C	-2	-29	91	27	-4
O=C(NCc1ccc(F)cc1)c1cnn2ccccc12	/	75*	/	/	/
O=C(CCn1c(=O)[nH]c2ccccc2c1=O)Nc1ccccc1	-3	29	/	11	102*
COc1ccccc1-c1nnc2sc(-c3cc4ccccc4o3)nn12	87*	/	66	18	5
N[C@H](Cc1c[nH]c2ccccc12)C(=O)O	/	/	94	10	-11
CCSc1nnc(NC(=O)c2ccccn2)s1	76*	/	/	5	-9
CCC(C)NS(=O)(=O)c1ccc(S(=O)(=O)Nc2cc3c(cc2C(C)=O)OCO3)cc1 (stereo not drawn)	-3	/	/	4	-4
COc1cccc(N2CCN(c3c4c(nc5ncnn35)CCC4)CC2)c1	/	-9	25*	2	-18
CCOC(=O)NC1(C(F)(F)F)C(=O)N(Cc2ccccc2)C2=C1C(=O)CC(C)(C)C2 (stereo not drawn)	/	41	/	/	/
COc1ccc(C2C=C(c3ccc(Cl)cc3)Nc3nc(NC(C)=O)nn32)cc1 (stereo not drawn)	/	-37	66	16	3
Cc1cc(C(=O)CSc2nnc(-c3cccnc3)n2-c2ccccc2F)c(C)n1CC1CCCO1 (stereo not drawn)	/	5	/	/	/
CC1(C)NC(=O)N(CC(O)CN2CCOCC2)C1=O (stereo not drawn)	7	-10	112	21	3
CCOc1ccc2nc(NC(=O)COC)sc2c1	/	/	78	6	-10
Cc1nn(C(=O)c2c([N+](=O)[O-])cnn2C)c(C)c1Cl	/	14	/	/	/
SMILES	Jurkat tox 60K	mHtt clearance	SK-BR-3 tox 24h	DUSP1 inh	Cdc25B block
Cc1ccc2[nH]c(=O)c(CN(Cc3ccco3)C(=O)c3ccncc3)cc2c1	40*	/	102	-9	2
CS(=O)(=O)c1ncc(Cl)c(C(=O)Nc2ccc(N3CCOCC3)cc2)n1	62*	/	70	1	-8
Cc1ccc(C(=O)CSc2nnc(-c3ccco3)n2CC2CCCO2)cc1 (stereo not drawn)	-3	-14	92	4	-7
CCn1c(=S)[nH]c2nc3c(cc2c1=O)CCCC3	/	71*	/	/	/
Cc1ccc(CC(=O)Nc2ccccc2N2CCOCC2)cc1C	/	23	/	/	/
Cc1c(N=CC=Nc2c(C)n(C)n(-c3ccccc3)c2=O)c(=O)n(-c2ccccc2)n1C	1	/	/	6	1
O=C(Cc1ccc(Cl)cc1)Nc1ccc2oc(-c3ccncc3)nc2c1	0	-10	34*	7	-4
COC(=O)Cc1cc(=O)[nH]c(Nc2nc3ccccc3o2)n1	0	75*	89	-8	0
COc1cccc(Oc2cnc(N)nc2-c2ccc(OC)cc2O)c1	91*	-116	147	-14	5
O=c1c2c3c(sc2n2c(=S)[nH]nc2n1Cc1ccccc1)CN(Cc1ccccc1)CC3	/	4	/	/	/
CN(Cc1ccccc1)c1nc2c(c(=O)[nH]c(=O)n2C)n1CCSc1ncccn1	/	2	/	/	/
COc1ccc(N(CC(=O)O)S(=O)(=O)c2cccnc2)cc1	-12	71*	85	-1	-12
CC1(C)OC(=O)C(=CNC(Cc2c[nH]c3ccccc23)C(=O)O)C(=O)O1 (stereo not drawn)	4	-8	121	-15	-17
CCOc1ccc(S(=O)(=O)n2nnc3ccccc32)cc1C	-10	74*	108	29	-1
CCN(CC)C(=O)c1csc(Nc2ccc(C)cc2)n1	2	/	38*	-4	-15
COc1ccc(Br)cc1C1NC(=O)c2c(sc3c2CCN(C)C3)N1 (stereo not drawn)	5	/	43*	11	-9
CCCNc1nc2c(c(=O)n(C)c(=O)n2C)n1CCc1ccccc1	24	21	69	-5	6
Cc1cc2ncn(/N=C/c3ccc([N+](=O)[O-])o3)c2cc1C	/	8	/	/	/
CCOC(=O)c1c(C)c(C(=O)NCCOC)c(C)n1CC	18	/	/	9	-3
O=C(Nc1nccs1)c1ccc(S(=O)(=O)NCC2CCCCC2)cc1	37*	15	123	-17	-2
CSc1ccc(S(=O)(=O)Nc2ccc(F)cc2)cc1	1	-3	103	2	-10
COCCNC(=O)c1c(NC(=O)c2nc(SC)ncc2Cl)sc2c1CCCC2	/	-80	/	/	/
O=C(CSc1nnnn1-c1ccc2c(c1)OCCO2)Nc1nc2c(s1)CCCC2	-1	77*	78	-13	-6
CC1CCc2cc(F)ccc2N1C(=O)C1(C)CC1(Cl)Cl (stereo not drawn)	/	27	/	/	/
CCc1nnc(NC(=O)CSc2nnc(-c3ccoc3C)n2CC(C)C)s1	-1	/	112	-11	-6
SMILES	Jurkat tox 60K	mHtt clearance	SK-BR-3 tox 24h	DUSP1 inh	Cdc25B block
O=c1cc(Nc2ccc3c(c2)OCCO3)[nH]c(=O)n1C1CCCCC1	59*	/	86	-1	36
Cc1noc(C)c1CSc1nc2sc(C)c(C)c2c(=O)n1C1CCCC1	2	-30	/	15	-12
CC1(c2cccs2)CC(c2cccs2)=C(C#N)C(=O)N1 (stereo not drawn)	-8	/	80	7	-1
CCOc1cc(C2C(C#N)=C(N)Oc3n[nH]c(-c4ccccc4)c32)ccc1O (stereo not drawn)	-2	/	80	14	65*
c1ccn(-c2ccc(N3CCOCC3)cc2)c1	/	-25	/	/	/
CCOC(=O)CSc1nc(C)cc(=O)[nH]1	-4	71*	98	0	-10
Cc1cc2c(cc(C(=O)OCC(=O)NCc3cccs3)n2C(C)C)o1	64*	?	99	-10	-3
COC(=O)c1ccc(C)c(NS(=O)(=O)c2ccc(OC)cc2)c1	/	i	88	4	-13
c1ccc(-c2csc3ncn4cnnc4c23)cc1	-2	30	114	9	-2
